Screens: PubChem BioAssay, National Center for Advancing Translational Sciences (NCATS)
Most compounds without a hit are left out; they make up all but 13% or so of the library.
HCMV antiviral: qHTS Assay for inhibitors of the human cytomegalovirus (HCMV); hit rate 4.5% among 410,000; HFF cells, HCMV-luciferase reporter, 72 h; stronger effect = lower value; activity change, negative = inhibition, % at 57.5 µM; in the data active means activity change below about -60%; inconclusive means no clear call, values can overlap the other calls; inactive means above about -39%
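Inhibition of viral replication was scored as loss of reporter luminescence in HFFs infected with HCMV-luciferase (MOI 1 PFU/cell) for 72 h; compounds tested at 2 doses, normalized to buffer and Salinomycin controls.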
HCV inhibitor: qHTS Assay for Inhibitors of Hepatitis C Virus (HCV); AID 651820, 2012; Huh7.5.1 HCVcc-Cre infection, luciferase reporter, 44 h; Potency, µM (titrated, usually from 41.8 µM), for inactives: top-dose activity change, negative = inhibition, most hits filed as inhibitors; hit rate 3.4% among 340,000; further: potency means the concentration at half of the fitted maximal effect
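Cells (1,000/well) were plated 4 h before compound, then infected with HCVcc-Cre virus (~0.5 moi). After 44 h further culture, infection was read as luciferase luminescence following a 15 min substrate incubation at room temperature.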
Pf growth 48h: Primary qHTS for delayed death inhibitors of the malarial parasite plastid, 48 hour incubation. P. falciparum luciferase growth in erythrocytes, 48 h. Potency, µM (doses to about 28.7 µM), without a hit: at the top dose activity change, negative = inhibition, hits mostly inhibitors. hit rate 5.9% among 310,000; further: potency means the concentration at half of the fitted maximal effect
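Growth was read as firefly luciferase luminescence after a 48 h, 37 C, 5% CO2 exposure of compounds to reporter-bearing P. falciparum cultures (0.1% parasitemia, 2% hematocrit final) in Albumax-supplemented RPMI 1640.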
Pf growth 96h: Primary qHTS for delayed death inhibitors of the malarial parasite plastid, 96 hour incubation; hit rate 6.9% among 320,000; P. falciparum luciferase reporter growth, 96 h; AID 504834, 2011; Potency, µM (doses to about 28.7 µM), without a hit: top-dose activity change, negative = inhibition, most hits filed as inhibitors; further: potency means the concentration at half of the fitted maximal effect
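Erythrocytes infected with luciferase-expressing P. falciparum were dispensed at 2% hematocrit and 0.05% parasitemia (final), then incubated with compounds 96 hours at 37 C in 5% CO2. Luminescence after detection reagent addition reported growth.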
* marks the source's active call; other numbers are inactive results; ? = inconclusive; · = not tested or not shown; [ ] = dose if it differs, or a comment. Unless noted, the call rests on the fitted dose curve; in most records, active means well fitted inhibition curve with a large enough effect; inconclusive means small, poorly fitted or top-dose-only effect, or another doubt; inactive means no such curve, though single readings can be large or run the other way. On the % scale 0 is the no-effect control and ±100 the full control effect.

SMILES	HCMV antiviral	HCV inhibitor	Pf growth 48h	Pf growth 96h
COc1ccc(CNC(=O)C2=C(C)C(=O)OC23CCN(C(C)=O)CC3)cc1	0.0	·	·	·
FC(F)c1nc2ccccc2[nH]1	-25.1	12.6%	-16.3%	174.3%
CC(C)NCC(O)COc1cccc2[nH]ccc12 (configuration not stated)	·	·	-2.7%	0.849µM*
CCCc1[nH]c(=O)c(C#N)c2c1COC(C)(C)C2	33.3	13.7%	·	1.65µM*
CCSc1cc(N2CCCC2)nc(-c2ccc(Cl)cc2)n1	-1.1	5.5%	14.6%	30.8%
CCOC(=O)C1(Cc2ccccc2C(F)(F)F)CCN(CCCn2cccn2)CC1	?	-23.0%	?	?
Cc1ccc(CNc2nc(NCc3ccccc3)nc3ccsc23)c(C)c1	-62.9*	·	·	·
OC(COc1ccc(CN2CCCCO2)cc1)CN1CCCCC1 (configuration not stated)	-20.7	?	?	11.7µM*
CC(=O)NCCC(=O)Nc1cc(S(=O)(=O)N2CCCCC2)ccc1N1CCN(C)CC1	-14.3	6.8%	?	?
Cc1ccccc1OCC(O)Cn1c(N2CCCCC2)nc2c1c(=O)[nH]c(=O)n2C (configuration not stated)	17.0	4.4%	-5.6%	13.7%
Cc1ccc2nc(CN(C)C(=O)[C@@H](Cc3ccccc3)NC(=O)[C@H]3O[C@@H](n4cnc(C(N)=O)n4)[C@H](O)[C@@H]3O)[nH]c2c1	-15.7	·	·	·
Cc1csc(NC(=O)C2CCN(S(=O)(=O)c3cccs3)CC2)n1	?	?	-2.4%	55.2%
COc1cc(Cl)c(CN2CCC(CCC(=O)NC3CC3)CC2)cc1OC	3.7	14.3%	-0.4%	?
COc1ccc(NC(=O)C2=C(C)Nc3nc(SCc4ccccc4C)nn3C2c2cc(OC)c(O)c(OC)c2)cc1 (configuration not stated)	-8.6	·	·	·
COc1cccc(N2CCN(Cc3cccnc3)CC2)c1	35.8	16.1%	-19.1%	·
Cc1nn(CC(O)c2ccccc2)c(C)c1Br (configuration not stated)	6.6	-17.5%	·	-15.3%
COc1ccc(C(c2nnnn2Cc2ccccc2)N2CCN(c3ccccc3)CC2)cc1 (configuration not stated)	-22.6	?	?	13.1µM*
NS(=O)(=O)c1ccc(CCNC(=O)CNCCc2ccc(C(F)(F)F)cc2)cc1	-61.4*	?	·	-12.8%
CC(=O)Nc1ncc(Cc2cccc(Cl)c2)s1	-33.2	-16.8%	-1.9%	20.2%
COc1cc(NC(=O)CN2CCN(CC(=O)Nc3ccc(F)cc3)CC2)cc(OC)c1	-23.1	·	·	·
Fc1ccc(CSc2nnc(Cc3sc(-c4ccccc4)nc3-c3ccccc3)o2)cc1	47.8	7.0%	·	11.7µM*
CC(Oc1ccccc1)c1ccnc2nc(N3CCOCC3)nn12 (configuration not stated)	-6.0	-3.9%	-11.4%	-13.1%
COc1ccc(/C=C2\SC(=S)N(CCCC(=O)NNC(=O)c3ccccc3O)C2=O)cc1	-75.2*	?	?	-3.4%
COc1cccc(Cn2c(=O)n(-c3ccccc3C)c(=O)c3c2c2cc(C)ccc2n3C)c1	-68.2*	·	·	·
CCN(CC)S(=O)(=O)c1ccc(N2CCOCC2)c(NC(=O)c2ccc3ccccc3c2)c1	-36.2	-3.2%	?	11.7µM*
SMILES	HCMV antiviral	HCV inhibitor	Pf growth 48h	Pf growth 96h
CCN(CC)CCNC(=O)C12CC3CC(CC(C3)C1)C2	-7.2	21.6%	·	54.5%
FC(F)(F)c1cccc(N2CCN(Cc3cccnc3)CC2)c1	?	12.0%	?	4.65µM*
Cc1nn2cnc3sc4c(c3c2nc1=O)CCCC4	-39.7	-2.4%	-16.9%	?
Cc1cccc(CC(=O)Nc2ccc3nc(N4CCC(C)CC4)cc(C)c3c2)c1	-3.4	·	·	·
Oc1ccc(C[C@H]2CNCCN2CCc2cccc(F)c2)cc1	-6.4	-28.5%	?	?
CCOc1cnc(-c2c(-c3c(Cl)cccc3Cl)noc2C)o1	-60.9*	-19.4%	-13.6%[5.75 µM]	?
C=C(C)COc1ccc(-c2ncnc(C(F)(F)F)c2-c2ccccc2)c(O)c1	·	?	1.65µM*	1.65µM*
O=C(O)COc1ccc(C(=O)c2cccs2)c(Cl)c1Cl	·	·	6.8%	3.79µM*
Cc1ccc(S(=O)(=O)N(CC(O)Cn2c3ccccc3c3ccccc32)c2cccc(C(N)=O)c2)cc1 (configuration not stated)	-80.2*	·	·	·
